{
  "source": "PubChem BioAssay AID1508600",
  "about": "(Functional Genomics Laboratory (NCATS/FGL), 2020)",
  "note": "Among all 53,000 sequences or so, about 3,700 (7%) were called active. Shown is part of a subset that was picked to be rich in actives. Values without a mark were called inactive.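 The calls were made as follows: active = gene knockdowns whose robust z-score for IL-1 alpha signal is at least 2 or at most -2, so actives lie on both sides; inactive = the rest.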",
  "data": [
    {"test": "Components of the Cytosolic LPS Sensing Pathway: Gene Identification via Genome-wide siRNA Screen;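 also: robust z of the log signal after scaling to non-targeting control siRNA wells of the plate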", "settings": "RAW264.7 macrophages, IL-1a HTRF, actives lie on both sides, screened at 100 nM (by protocol), cells primed 5 h with Pam3CSK4 first", "in_short": "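RAW264.7 mouse macrophages reverse-transfected with single siRNAs (100 nM final) for 48h, primed with Pam3CSK4 for 5 hours, then transfected with LipidA for 24 hour. Supernatant IL-1a read by HTRF; values normalized to negative-control median, log-transformed robust z-scores.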", "values": [
      {"sequence": "GGAGACCUGGCAAAUGUAATT against Dctn5", "z-score": 0.884},
      {"sequence": "GCCCAUGACCAGUUCAAGUTT against Actn4", "z-score": 0.63},
      {"sequence": "GGCAGAGUAUGAGUUUGACTT against Camk1", "z-score": 0.699},
      {"sequence": "GGUGGAGAACCAUAUCACATT against Abcg4", "z-score": 0.105},
      {"sequence": "GGUAAUUUGUAAGGAACCCTT against Rpusd2", "z-score": -0.881},
      {"sequence": "GGAGGAUUACAACACUGUUTT against Enpp3", "z-score": -0.617},
      {"sequence": "GCCUGUUCUAGGUGACCUATT against Chd3", "z-score": 0.236},
      {"sequence": "GGCUUUGUGGACUUAAUUATT against Cyb5r2", "z-score": -1},
      {"sequence": "GCAUGUCUCAACUAAGGACTT against Upk3b", "z-score": 1.03},
      {"sequence": "GGGUAUUGGUUUUAGAGCATT against Emd", "z-score": 0.37},
      {"sequence": "GGUGAUGAAAGGGAAUGGCTT against Rnf25", "z-score": "-2.53 (active)"},
      {"sequence": "GGCAUAUCUGAGGUGAAUCTT against Sec23b", "z-score": -1.57},
      {"sequence": "GGUCUUCAAUUUCUUCAAATT against 4930430F08Rik", "z-score": 0.928},
      {"sequence": "GCUUAGUGGUUCUUAUUUGTT against Olfr893", "z-score": -0.214},
      {"sequence": "CCAGUUGAGUCACUUACUGTT against Borcs7", "z-score": 0.667},
      {"sequence": "GGUCACCUCAAUAAACUCUTT against Myl7", "z-score": 0.228},
      {"sequence": "CCAUAUGUCCUGUUUAAGATT against Grik2", "z-score": 0.304},
      {"sequence": "GCAUAUGGAUAAGAUUGUUTT against Efr3a", "z-score": -0.363},
      {"sequence": "GGAAGUGGUCCACCUGAUCTT against Mms19", "z-score": -0.324},
      {"sequence": "GCACAAAAUUCACUGUUAGTT against Olfr112", "z-score": 0.965},
      {"sequence": "GGUCAUCGGGAGGUUUGAATT against Nfkbil1", "z-score": -0.0141},
      {"sequence": "CCAUACACAACAUUCCAGATT against Slc39a11", "z-score": 0.0339},
      {"sequence": "CCAAUCAACCCUCUAAGCATT against Nphp4", "z-score": 0.576},
      {"sequence": "GGCUUUGACAAUCUUUAAGTT against Ergic1", "z-score": -0.687},
      {"sequence": "GCUUGGUAGAGAUGUUAAATT against Ryr3", "z-score": -0.119},
      {"sequence": "GGCCUAGCAAGGGAUUUUATT against Cep85", "z-score": "-2.02 (active)"},
      {"sequence": "CCUUGUAGCUCUUUAUAAATT against Strn", "z-score": "2.24 (active)"},
      {"sequence": "GGAUUUAUUUCCGAUUCGATT against Nalcn", "z-score": -0.0152},
      {"sequence": "GCUCAUAAUUACAUCACCATT against H3c15", "z-score": -1.22},
      {"sequence": "GGAGGCACAGAGAUUGAAGTT against Sry", "z-score": 0.247},
      {"sequence": "CCGCGUGUUCCUUCUGAUUTT against S1pr3", "z-score": 1.43},
      {"sequence": "GCGGAACCUAUAUAGGAAUTT against Zfp74", "z-score": -0.292},
      {"sequence": "GCCUGUGGUAGGAUACUAUTT against Denr", "z-score": -0.964},
      {"sequence": "GGCCAUAUUAAGUAUGGAGTT against Fam118a", "z-score": -0.34},
      {"sequence": "GGCUGAUGUGAUGAUUGUATT against Ndufs7", "z-score": "2.3 (active)"},
      {"sequence": "GGACCACAACACAAAUCUGTT against Fasl", "z-score": 1.49},
      {"sequence": "AAACAGUCAUUUCCUAUAGTT against Olfr1502", "z-score": "-2.04 (active)"},
      {"sequence": "GGCCAUGAGGAAAACAAGATT against Coro7", "z-score": -1.01},
      {"sequence": "CCAACAAUGAUUAAUCAGCTT against Meis1", "z-score": -1.38},
      {"sequence": "GCAGCAUGAAUCACACCUUTT against Dtd2", "z-score": -1.29},
      {"sequence": "GCCAUUGGAGUAUAUCUUGTT against Olfr873", "z-score": -0.273},
      {"sequence": "GGUAGCACUUACGUGAAAUTT against Mbd2", "z-score": -0.655},
      {"sequence": "GGGAUUAUACUAAUCCAACTT against Wdr45", "z-score": 1.24},
      {"sequence": "GGUAAAAGACUAAAGAAGATT against Coch", "z-score": -0.485},
      {"sequence": "GCUGGAUUUGGACUCUUAGTT against Vmn1r16", "z-score": 1.1},
      {"sequence": "GGUCAUGACAGGAUACCCATT against Fam163b", "z-score": -1.99},
      {"sequence": "GGUCUACGUAGAGGAGCUGTT against Mrpl28", "z-score": 1.04},
      {"sequence": "GCUUUGGACAAUAAGAAGUTT against Cdkl1", "z-score": -0.838},
      {"sequence": "CCAUGGCACAGACAGCUAUTT against Celf1", "z-score": "-2.02 (active)"},
      {"sequence": "GCUGUACGUAGAUUCCAGATT against Mmp21", "z-score": 1.48},
      {"sequence": "GGCACCCGAGUAGGUCAAATT against Carhsp1", "z-score": "6.02 (active)"},
      {"sequence": "GCACACCCAAUGCUCUAAGTT against Nprl3", "z-score": 1.25},
      {"sequence": "GCAGUGAUCCAUGAGCCUATT against Eif5a", "z-score": "4.64 (active)"},
      {"sequence": "CCUUUCUUGUGUUUACAGGTT against P2ry6", "z-score": -0.347},
      {"sequence": "GCUAUCUCUGCUAAUAAAGTT against Col6a1", "z-score": -0.203},
      {"sequence": "CGUGCUUAGCAAUCUGAAUTT against Bcl6b", "z-score": "2.44 (active)"},
      {"sequence": "GGAGUCUUGGCCCUUUAAUTT against Zcchc12", "z-score": -1.09},
      {"sequence": "GGAUCCAGAAGAGCAUCUCTT against Sap30", "z-score": -0.33},
      {"sequence": "GCUACAAAGAGUAAAACUGTT against Zfp251", "z-score": 1.01},
      {"sequence": "GGAUUGUCCACAUGGAACUTT against Ccl27a", "z-score": -0.112},
      {"sequence": "GGGUGAGAUGAAAUGCAUCTT against Efemp2", "z-score": 0.264},
      {"sequence": "GGUUAAGAGCGUACGUUUUTT against Tmem204", "z-score": 1.46},
      {"sequence": "GCUGAACUGUCUCAGCUCATT against Tmem81", "z-score": "2.06 (active)"},
      {"sequence": "GGCCUAUUGUAAAAACCCATT against Taf1b", "z-score": "-2.56 (active)"},
      {"sequence": "GGAGAUGGUCUCAUUAAGCTT against Psmd13", "z-score": -1.25},
      {"sequence": "GGAGGAGACUAAAGAAAAUTT against Myf6", "z-score": -1.53},
      {"sequence": "CCUUCUACUAAUCAAGAGATT against Sparc", "z-score": -0.578},
      {"sequence": "GCUAGGAGAACCUACAUACTT against Adcy4", "z-score": -0.368},
      {"sequence": "GGAAAGACCUCUUGAUAGGTT against Tbkbp1", "z-score": 0.113},
      {"sequence": "GCAUAUAAUGUCUAACUCGTT against Eml4", "z-score": -0.0328},
      {"sequence": "GCUACUGCAUUCUCUAUCATT against Actl9", "z-score": 1.94},
      {"sequence": "GCCUCAUUUGAUCAAUGUCTT against Actr2", "z-score": 1.86},
      {"sequence": "GCUGAAAUAGUUGCUAAAUTT against Usp6nl", "z-score": 0.443},
      {"sequence": "GGGAAAGACCAUGUUUGUATT against Ttbk2", "z-score": 0.493},
      {"sequence": "CCUGAAAGUCGUUUAUCGCTT against Il7r", "z-score": "2.74 (active)"},
      {"sequence": "GGCUCCAAGUCUACACAACTT against Dnajc6", "z-score": "2.82 (active)"},
      {"sequence": "GGGUCUGAUCACUUAUAUUTT against Lysmd3", "z-score": "2.02 (active)"},
      {"sequence": "UGUGGUCUUAGAAUCUAGCTT against Tdpoz3", "z-score": "4.49 (active)"},
      {"sequence": "CCCAAUGAUCCUAACCAUUTT against Zfp459", "z-score": -1.08},
      {"sequence": "GCAGAAAGAAACGUAAAUGTT against Dhx57", "z-score": 0.464},
      {"sequence": "CCGCUCUUUUACAGCUGGATT against Rsl1d1", "z-score": 1.99},
      {"sequence": "GGAAGUGGAGGAAAAGAAGTT against Pdcd7", "z-score": "-2.52 (active)"},
      {"sequence": "GGACUUCACUUUUCUAUGATT against Tmem64", "z-score": 1.47},
      {"sequence": "GGAAUUUUAUGCCAAGAAUTT against Hip1r", "z-score": "-3.89 (active)"},
      {"sequence": "GGUGAAGACAGAAUUUCCGTT against 1700128F08Rik", "z-score": -1.01},
      {"sequence": "CCCACCUUCAAGCAAGAACTT against Ifnk", "z-score": "-2.51 (active)"},
      {"sequence": "GGAUCCUGAACGAAAAAGGTT against Med19", "z-score": -0.0986},
      {"sequence": "GGCGUACGUAGACAAGUACTT against Scaf11", "z-score": "-2.23 (active)"},
      {"sequence": "GGUCCUUUACAUGAACCGCTT against Vps18", "z-score": -0.661},
      {"sequence": "GGCUUAAGGCUAAUGGUCUTT against Fxyd5", "z-score": -0.778},
      {"sequence": "GGAUCAAUUCUAGAAUCAGTT against Runx3", "z-score": 0.586},
      {"sequence": "GGUGACAGUUGUUCACAAATT against 4933405O20Rik", "z-score": -1.4},
      {"sequence": "CCAAAGAGAUAUCCCUCCCTT against Olfr1350", "z-score": -0.283},
      {"sequence": "CCAGUCUUGCCCUUUAGUGTT against Foxi2", "z-score": -1.88},
      {"sequence": "GGAAACCUUUUCAUUAACATT against Il23r", "z-score": 0.138},
      {"sequence": "GGCCCUGUUGCUAUGUGUUTT against Map1s", "z-score": "2.06 (active)"},
      {"sequence": "GGAAAAGCAUUUUCAACGUTT against Lhfpl2", "z-score": -1.41},
      {"sequence": "GGUGUCAUCCCUGAAAGAGTT against Tert", "z-score": 0.0314},
      {"sequence": "GCUGAAGUUCGUACCCUACTT against Osbp2", "z-score": "-2.42 (active)"},
      {"sequence": "GCUUCGAUACCUUCAAACCTT against Stom", "z-score": "-3.7 (active)"},
      {"sequence": "GGUUCUUUUUACUCAGUGGTT against Ankhd1", "z-score": "-2.53 (active)"},
      {"sequence": "CCUUACAUGUUGACUACCCTT against Rnase13", "z-score": 0.403},
      {"sequence": "CUGGAUGCAUUAACUUCUUTT against Olfr1219", "z-score": 0.326},
      {"sequence": "GGGUUCAUUUCUCAAAAUUTT against Nol7", "z-score": -0.831},
      {"sequence": "GGUGUUGAAAUAAUUUCUCTT against Phospho2", "z-score": -0.285},
      {"sequence": "CCUGCUCUAGAGAAGAAGUTT against Naxe", "z-score": 0.879},
      {"sequence": "GGCCUAAGGCUGUGAAUGUTT against D2hgdh", "z-score": "-2.59 (active)"},
      {"sequence": "GGAGCUGUCUCUACGAAACTT against Myoz3", "z-score": 1.27}
    ]}
  ]
}
